test system: TDF; experiment: H1.0 immunofluorescence intensity relative to DMSO (% of DMSO); higher = stronger H1.0 induction, active = 120 or more; details: concentration: 10 µM; 24 h
Procedure, shortened: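 Six fields per well were imaged at ×10 after the cells were fixed in 3.7% formaldehyde and stained with a rabbit anti-H1.0 antibody, an AlexaFluor 647 secondary and DAPI. The HCC1569 and TDF cells had been plated at 800 per well in 384-well plates (RPMI, 10% FBS) and treated in triplicate with compounds at 10 µM for 24 h at 37 °C. The values are the median of replicates of H1.0 nuclear intensity or cell number, as percent of the plate control. Smoothing for positional effects was applied to HCC1569 data.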
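Also: TDF is a line of transformed human dermal fibroblasts of mesenchymal origin.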

H1.0 immunofluorescence intensity, inactive:
CCCCCC(=O)C=CC=CCCCCCCCC(=O)O [13-Ketooctadecadienoioc acid] 95.9
NS(=O)(=O)c1cc(C2(O)NC(=O)c3ccccc32)ccc1Cl (stereo not drawn) 96.1
COc1cc(=O)n(C)c2c(OCC(O)C(C)(C)O)cccc12 (stereo not drawn) [Foliosidine] 93.5
NC(=O)C(=O)[O-].[Na+] [Sodium Oxamate] 94
O=C1CC(c2ccc(O)c(O)c2)Oc2cc(OC3OC(CO)C(O)C(O)C3O)cc(O)c21 (stereo not drawn) [Eriodictyol-7-O-glucoside] 97.7
CN1CCN(c2nc3cc(C(F)(F)F)ccc3n3cccc23)CC1.O=C(O)C=CC(=O)O 103
COCC(=O)NCC=Cc1ccc2ncnc(Nc3ccc(Oc4ccc(C)nc4)c(C)c3)c2c1 98.3
CN1C(CC(=O)c2ccccc2)CCCC1CC(O)c1ccccc1.Cl (stereo not drawn) [alpha-Lobeline hydrochloride] 93.7

Reference: the supplement of paper PMC7156485
